What was measured:
Assay in all cases: PBM binding z-score (relative to random genomic background probes); higher = stronger binding; sequences stand for … in GC…GCGATTGACAGCGTAGAATGAAGG
[1] = system: PPARg:RXRa DBDmut IVT, anti-RXR (DBD mutation: RXRa K156A/R161A, NR concentration 270 nM, RXRa partner concentration 90 nM)
Procedure, shortened: (§1)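 Ligand-free nuclear receptor dimers were bound for 1 h to custom Agilent 4×180K protein-binding microarrays. Detection used antibodies against each partner (one per run). Binding z-scores rest on regression-normalized fluorescence, with random background probes as the reference.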

[2] = system: PPARg:RXRa IVT, anti-PPARg (NR concentration 270 nM, RXRa partner concentration 90 nM)
Procedure, shortened: as §1

[3] = system: PPARg DBDmut:RXRa IVT, anti-PPARg (DBD mutation: PPARg1 K132A/R137A, NR concentration 270 nM, RXRa partner concentration 90 nM)
Procedure, shortened: as §1

[4] = system: PPARg DBDmut IVT, anti-PPARg (DBD mutation: PPARg1 K132A/R137A, NR concentration 270 nM)
Procedure, shortened: as §1

[5] = system: PPARg homodimer (NR concentration 180 nM)
Procedure, shortened: as §1

[6] = system: PXR:RXRa (NR concentration 270 nM, RXRa partner concentration 90 nM)
Procedure, shortened: as §1

[7] = system: PXR homodimer (NR concentration 270 nM)
Procedure, shortened: as §1

[8] = system: RARa:RXR (NR concentration 270 nM, RXRa partner concentration 90 nM)
Procedure, shortened: as §1

[9] = system: RARa homodimer (NR concentration 270 nM)
Procedure, shortened: as §1

[10] = system: RARb:RXRa (NR concentration 270 nM, RXRa partner concentration 90 nM)
Procedure, shortened: as §1

[11] = system: RARb homodimer (NR concentration 270 nM)
Procedure, shortened: as §1

[12] = system: RARg:RXRa (NR concentration 270 nM, RXRa partner concentration 90 nM)
Procedure, shortened: as §1

[13] = system: RARg homodimer (NR concentration 270 nM)
Procedure, shortened: as §1

[14] = system: RXRa DBDmut IVT, anti-RXR (DBD mutation: RXRa K156A/R161A, NR concentration 90 nM)
Procedure, shortened: as §1

[15] = system: RXRa homodimer (NR concentration 180 nM)
Procedure, shortened: as §1

[16] = system: THRa:RXRa (NR concentration 90 nM, RXRa partner concentration 90 nM)
Procedure, shortened: as §1

[17] = system: THRa homodimer (NR concentration 90 nM)
Procedure, shortened: as §1

[18] = system: VDR homodimer (NR concentration 270 nM)
Procedure, shortened: as §1

| Sequence | PBM binding z-score [1] | PBM binding z-score [2] | PBM binding z-score [3] | PBM binding z-score [4] | PBM binding z-score [5] | PBM binding z-score [6] | PBM binding z-score [7] | PBM binding z-score [8] | PBM binding z-score [9] | PBM binding z-score [10] | PBM binding z-score [11] | PBM binding z-score [12] | PBM binding z-score [13] | PBM binding z-score [14] | PBM binding z-score [15] | PBM binding z-score [16] | PBM binding z-score [17] | PBM binding z-score [18] |
| --- | --- | --- | --- | --- | --- | --- | --- | --- | --- | --- | --- | --- | --- | --- | --- | --- | --- | --- |
| TCTAGTTGGTCACGGAGGTCACACGCGACGGGTA | 2.46 | 4.38 | 1.06 | 1.9 | 3.12 | 4.55 | 1.5 | 4.54 | 1.78 | 3.87 | 4.41 | 4.66 | 4.95 | 1.4 | 4.97 | 3.67 | 2.4 | 3.43 |
| CGTCCAAGGTCAATTCTAGGTCAGTGAAAGCATT | 3.48 | 4.72 | 0.615 | 0.0326 | 7.64 | 4.96 | 1.82 | 6.11 | 1.9 | 5.19 | 5.03 | 7.43 | 6.42 | 3.52 | 4.75 | 4.64 | 3.17 | 2.76 |
| GGAACGAGCGCAAAGTTGATAGCATCTGTCGACG | -0.42 | -0.495 | -0.634 | -1.33 | -1.01 | -0.773 | -0.719 | -0.723 | -0.818 | -0.372 | -0.951 | -0.446 | -0.392 | -0.219 | -0.2 | -0.823 | -1.24 | -0.905 |
| ATATGTAGGTTAGCTGGGGTCATTCCGACTAGGC | 6.8 | 5.93 | 1.65 | 0.994 | 3.16 | 6.18 | 3.73 | 5.3 | 0.761 | 2.99 | 3.77 | 4.05 | 2.78 | 1.93 | 5.24 | 4.98 | 3.21 | 5.2 |
| TCTAGTTGGTCACGGGGGTCACACACGACGGGTA | 3.49 | 5.43 | 6.78 | 6.87 | 4.67 | 5.72 | 2.32 | 6.59 | 2 | 4.07 | 4.5 | 6.36 | 5.7 | 2.07 | 6.5 | 4.03 | 3.01 | 4.15 |
| GATTACGGGTCAAAGGTTATAGCATGAATAGAAT | 5.21 | 6.61 | 1.49 | 3.11 | 2.97 | 6.03 | 0.645 | 8.43 | 1.34 | 4.69 | 3.44 | 7.12 | 4.85 | 2.27 | 9.48 | 3.95 | 0.146 | 1.64 |
| AATACAGGGTGATCGTAGGCCAGAGTACGCACAG | 0.342 | 1.51 | 0.927 | 0.662 | 0.342 | 0.0587 | 0.139 | 0.29 | 0.275 | 0.432 | 0.66 | 0.545 | 0.556 | -0.0921 | 0.57 | 1.73 | 0.135 | 0.376 |
| CAAACTAGGTCACGAAAGGTCAAAGTTGAATGAC | 8.71 | 9.01 | 2.54 | 2 | 4.96 | 6.9 | 3.33 | 7.79 | 4.38 | 5.45 | 6.02 | 8.01 | 8.58 | 2.59 | 8.85 | 5.01 | 2.88 | 3.89 |
| TAGCCTAGGTCATGGGCCTGTATACCACGCGAAC | 1.69 | 3.19 | 0.382 | -0.135 | 1.45 | 1.82 | -0.611 | 3.17 | 0.359 | 3.97 | 3.34 | 4.47 | 4.67 | 0.485 | 3.9 | 3.23 | 1.31 | 0.584 |
| CCTCCAAGGTCATAGGAGGTCAGTGAAGACAGAT | 2.72 | 4.01 | 1.58 | 0.448 | 4.5 | 6.72 | 4.74 | 5.96 | 2.34 | 5.09 | 5.33 | 6.72 | 7.01 | 3.01 | 6.79 | 5.36 | 3.1 | 4.12 |
| CCTAGCCGGCCAATCTGGGTCACTCAAGGCTTGA | 3.39 | 4.68 | -0.873 | -0.666 | 0.858 | 1.03 | -0.396 | 2.24 | -0.278 | 1.4 | 2.25 | 1.14 | 1.24 | -0.259 | 0.623 | 3.15 | 0.859 | 0.329 |
| TTACCAAGGTGAACTGAGGTCGTTGATCCAACTC | 2.89 | 3.47 | 0.972 | 0.996 | 1.32 | 6.12 | 1.94 | 3.7 | -0.75 | 2.43 | 2.38 | 2.52 | 1.54 | 1.71 | 2.63 | 4.93 | 3.07 | 3.63 |
| CCTTACGGGTCACTTACAGGTTATAGCATTTGGA | 3.22 | 3.45 | 0.739 | 0.78 | 2.43 | 3.37 | 0.26 | 4.24 | 1.28 | 3.65 | 3.2 | 5.65 | 4.51 | 2.19 | 4.62 | 2.95 | 0.577 | 1.66 |
| CGTCCAACGTCAAGGTCAGTGAAAGAGACTCGAA | -0.074 | -0.0705 | -0.79 | -0.354 | 1.13 | 1.59 | 0.288 | 1.99 | 0.37 | 3.35 | 3.13 | 2.61 | 3.16 | 0.737 | 1.9 | 2.57 | 1.67 | 0.844 |
| GCTTACGGGTCAAAGGTTATAACATGAATAGAAT | 4.69 | 5.8 | 1.74 | 2.86 | 3.61 | 6.24 | 0.489 | 8.14 | 0.937 | 4.53 | 3.48 | 6.91 | 4.77 | 2.43 | 9.77 | 4.13 | 0.296 | 1.8 |

From the supplement of paper PMC6555819
